Compounds without any hit were thinned out: in the full panel of roughly 79,000, 15% have a hit. Unmarked numbers belong to inactive results. The source made the active and inactive calls. No stated cut-off is given here; in the data, active means growth inhibition above about 70%; inactive means the rest.
What was measured:
[1] = NCI Yeast Anticancer Drug Screen. Data for the mec2-1 strain (AID 157); details: S. cerevisiae mec2-1 strain, stronger effect = higher value
Outline: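 Readout is yeast growth inhibition, normalised to vehicle-treated controls, in the mec2-1 strain exposed to compound.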

[2] = NCI Yeast Anticancer Drug Screen. Data for the rad14 strain (AID 159);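 further: 0% = growth of vehicle-treated control cultures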; details: S. cerevisiae rad14 strain growth inhibition, stronger effect = higher value
Outline: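 Screen for anticancer potential: a yeast strain altered in DNA damage repair is grown with compound, and reduced growth is quantified against vehicle controls.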

[3] = NCI Yeast Anticancer Drug Screen. Data for the sgs1 mgt1 strain (AID 161);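 further: 0% = growth of cultures given vehicle only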; details: S. cerevisiae sgs1 mgt1 strain, stronger effect = higher value
Outline: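 Compounds are added to genetically altered yeast, and growth is compared with cultures given vehicle alone to give percent inhibition.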

[4] = NCI Yeast Anticancer Drug Screen. Data for the CLN2oe strain (AID 163);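 further: 0% = growth of vehicle-only control cultures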; details: S. cerevisiae CLN2oe strain, stronger effect = higher value
Outline: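 Values reflect how much compound exposure reduced yeast growth, referenced to vehicle-exposed cells. Assay organism is a strain with a defined genetic change affecting cell-cycle control.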

[5] = NCI Yeast Anticancer Drug Screen. Data for the cln2 rad14 strain (AID 165);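 further: 0% = growth equal to vehicle treated cultures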; details: S. cerevisiae cln2 rad14 strain, stronger effect = higher value
Outline: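 Relative to vehicle controls, growth inhibition of compound-treated cln2 rad14 yeast was recorded.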

[6] = NCI Yeast Anticancer Drug Screen. Data for the bub3 strain (AID 167); details: S. cerevisiae bub3 mutant strain, stronger effect = higher value
Outline: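 Screening used yeast with an engineered genetic alteration affecting cell cycle control. Compound-exposed cultures were compared with vehicle cultures, and reduced growth was taken as inhibition.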

[7] = NCI Yeast Anticancer Drug Screen. Data for the wt2 strain (AID 169);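 further: 0% = growth of vehicle-treated yeast cultures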; details: S. cerevisiae wt2 strain growth inhibition, stronger effect = higher value
Outline: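 Values express reduction in yeast growth under compound treatment, referenced to vehicle-treated cells.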

[8] = NCI Yeast Anticancer Drug Screen. Data for the mlh1 strain (AID 171);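 further: 0% = growth of vehicle-treated control cultures of the same strain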; details: S. cerevisiae mlh1 strain growth inhibition, stronger effect = higher value
Outline: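 Steps: expose the defined-mutant yeast strain to compound; expose a parallel culture to vehicle; measure growth; express compound effect as inhibition relative to the vehicle culture.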

[9] = NCI Yeast Anticancer Drug Screen. Data for the sgs1 strain (AID 173);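 further: 0% = growth of vehicle-only control cultures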; details: S. cerevisiae sgs1 mutant, stronger effect = higher value
Outline: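 Treat defined-mutant yeast with compound; measure growth; calculate inhibition relative to vehicle-treated cells.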

[10] = NCI Yeast Anticancer Drug Screen. Data for the mlh1 rad18 strain (AID 175); details: S. cerevisiae mlh1 rad18 strain growth inhibition, stronger effect = higher value
Outline: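 Test agents were incubated with a yeast strain of defined genotype (DNA damage repair defect). Inhibition of growth was derived by comparison with vehicle-exposed cultures.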

[11] = NCI Yeast Anticancer Drug Screen. Data for the rad18 strain (AID 177); details: S. cerevisiae rad18 mutant growth inhibition, stronger effect = higher value
Outline: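 A genetically defined yeast mutant impaired in DNA damage repair was treated with test compounds, then its growth was measured against cultures receiving vehicle alone.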

[12] = NCI Yeast Anticancer Drug Screen. Data for the rad52 strain (AID 147);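 further: 0% = growth of vehicle-treated control cultures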; details: S. cerevisiae rad52 mutant growth inhibition, stronger effect = higher value
Outline: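 Screen used a yeast mutant impaired in DNA repair. After compound exposure, growth was measured. Values reflect inhibition compared with vehicle-treated cells.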

[13] = NCI Yeast Anticancer Drug Screen. Data for the rad50EPP+ strain (AID 151);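 further: 0% = growth of vehicle-treated control cultures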; details: S. cerevisiae rad50 mutant strain, stronger effect = higher value
Outline: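 Exposing the rad50EPP+ strain to each compound, growth was compared with vehicle-only cultures to give inhibition.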

[14] = NCI Yeast Anticancer Drug Screen. Data for the mgt1 strain (AID 153); details: S. cerevisiae mgt1 mutant growth inhibition, stronger effect = higher value
Outline: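 Genetically defined yeast (mgt1) treated with compound; inhibition of growth expressed against vehicle-treated controls.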

[15] = NCI Yeast Anticancer Drug Screen. Data for the rad50 strain (AID 155);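 further: 0% = growth of vehicle-only cultures of the same strain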; details: S. cerevisiae rad50 strain growth inhibition, stronger effect = higher value
Outline: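 Relative growth inhibition (compound vs vehicle) was measured in yeast with a defined repair-gene alteration.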

[16] = at 5.0 µM (retest, dose inferred, filed as 0.5)
[17] = at 50.0 µM (retest, dose inferred, filed as 5.0)

## CC(C)/C(Cl)=N\OC(=O)Nc1ccc(F)cc1F
[1]; at 100.0 µM
  growth inhibition: 95% (active)
[2]; at 1.2 µM
  growth inhibition: 0%
[2]; at 3.7 µM
  growth inhibition: 3%
[2]; at 11.0 µM
  growth inhibition: 9%
[2]; at 33.0 µM
  growth inhibition: 17%
[2]; at 100.0 µM
  growth inhibition: 37%
[3]; [16]
  growth inhibition: -12%
[3]; [17]
  growth inhibition: 69%
[3]; at 50.0 µM
  growth inhibition: 70.8% (active)
[4]; at 1.2 µM
  growth inhibition: 7%
[4]; at 3.7 µM
  growth inhibition: 11%
[4]; at 11.0 µM
  growth inhibition: 12%
[4]; at 33.0 µM
  growth inhibition: 12%
[4]; at 100.0 µM
  growth inhibition: 24%
[5]; [16]
  growth inhibition: -1%
[5]; [17]
  growth inhibition: 38%
[5]; at 50.0 µM
  growth inhibition: 44.8%
[6]; at 1.2 µM
  growth inhibition: 23%
[6]; at 3.7 µM
  growth inhibition: 38%
[6]; [16]
  growth inhibition: 27%
[6]; at 11.0 µM
  growth inhibition: 70% (active)
[6]; at 33.0 µM
  growth inhibition: 90% (active)
[6]; [17]
  growth inhibition: 97% (active)
[6]; at 50.0 µM
  growth inhibition: 82.1% (active)
[6]; at 100.0 µM
  growth inhibition: 98% (active)
[7]; at 1.2 µM
  growth inhibition: 0%
[7]; at 3.7 µM
  growth inhibition: 0%
[7]; at 11.0 µM
  growth inhibition: 2%
[7]; at 33.0 µM
  growth inhibition: 12%
[7]; at 100.0 µM
  growth inhibition: 63%
[8]; at 1.2 µM
  growth inhibition: 0%
[8]; at 3.7 µM
  growth inhibition: 6%
[8]; at 11.0 µM
  growth inhibition: 9%
[8]; at 33.0 µM
  growth inhibition: 16%
[8]; at 100.0 µM
  growth inhibition: 53%
[9]; at 1.2 µM
  growth inhibition: -1%
[9]; at 3.7 µM
  growth inhibition: 0%
[9]; at 11.0 µM
  growth inhibition: 4%
[9]; at 33.0 µM
  growth inhibition: 27%
[9]; at 100.0 µM
  growth inhibition: 83% (active)
[10]; [16]
  growth inhibition: -29%
[10]; [17]
  growth inhibition: 69%
[10]; at 50.0 µM
  growth inhibition: 58%
[11]; at 1.2 µM
  growth inhibition: -3%
[11]; at 3.7 µM
  growth inhibition: -1%
[11]; at 11.0 µM
  growth inhibition: 4%
[11]; at 33.0 µM
  growth inhibition: 17%
[11]; at 100.0 µM
  growth inhibition: 79% (active)

## S=c1[nH]c2cc3ccccc3cc2[nH]1
[12]; at 1.2 µM
  growth inhibition: -42%
[12]; at 3.7 µM
  growth inhibition: -46%
[12]; at 11.0 µM
  growth inhibition: -37%
[12]; at 33.0 µM
  growth inhibition: -31%
[12]; at 100.0 µM
  growth inhibition: -19%
[13]; at 1.2 µM
  growth inhibition: -12%
[13]; at 3.7 µM
  growth inhibition: 3%
[13]; at 11.0 µM
  growth inhibition: -4%
[13]; at 33.0 µM
  growth inhibition: 14%
[13]; at 100.0 µM
  growth inhibition: 38%
[14]; at 1.2 µM
  growth inhibition: -36%
[14]; at 3.7 µM
  growth inhibition: -7%
[14]; at 11.0 µM
  growth inhibition: -15%
[14]; at 33.0 µM
  growth inhibition: 6%
[14]; at 100.0 µM
  growth inhibition: 16%
[15]; at 1.2 µM
  growth inhibition: -25%
[15]; at 3.7 µM
  growth inhibition: -25%
[15]; [16]
  growth inhibition: 5%
[15]; at 11.0 µM
  growth inhibition: -11%
[15]; at 33.0 µM
  growth inhibition: 3%
[15]; [17]
  growth inhibition: 86% (active)
[15]; at 50.0 µM
  growth inhibition: 71.2% (active)
[15]; at 100.0 µM
  growth inhibition: 17%
[1]; at 1.2 µM
  growth inhibition: -25%
[1]; at 3.7 µM
  growth inhibition: -13%
[1]; [16]
  growth inhibition: -3%
[1]; at 11.0 µM
  growth inhibition: -8%
[1]; at 33.0 µM
  growth inhibition: 1%
[1]; [17]
  growth inhibition: 17%
[1]; at 50.0 µM
  growth inhibition: 45.6%
[1]; at 100.0 µM
  growth inhibition: 24%
[2]; at 1.2 µM
  growth inhibition: -14%
[2]; at 3.7 µM
  growth inhibition: -11%
[2]; at 11.0 µM
  growth inhibition: -7%
[2]; at 33.0 µM
  growth inhibition: -10%
[2]; at 100.0 µM
  growth inhibition: 1%
[3]; [16]
  growth inhibition: -5%
[3]; [17]
  growth inhibition: 15%
[3]; at 50.0 µM
  growth inhibition: 68.8%
[4]; at 1.2 µM
  growth inhibition: -13%
[4]; at 3.7 µM
  growth inhibition: -18%
[4]; at 11.0 µM
  growth inhibition: -3%
[4]; at 33.0 µM
  growth inhibition: -7%
[4]; at 100.0 µM
  growth inhibition: 18%
[5]; [16]
  growth inhibition: 34%
[5]; [17]
  growth inhibition: 57%
[5]; at 50.0 µM
  growth inhibition: 43.6%
[6]; at 1.2 µM
  growth inhibition: -7%
[6]; at 3.7 µM
  growth inhibition: 15%
[6]; [16]
  growth inhibition: -4%
[6]; at 11.0 µM
  growth inhibition: -9%
[6]; at 33.0 µM
  growth inhibition: 7%
[6]; [17]
  growth inhibition: 83% (active)
[6]; at 50.0 µM
  growth inhibition: 68.9%
[6]; at 100.0 µM
  growth inhibition: 40%
[7]; at 1.2 µM
  growth inhibition: -55%
[7]; at 3.7 µM
  growth inhibition: -50%
[7]; at 11.0 µM
  growth inhibition: -46%
[7]; at 33.0 µM
  growth inhibition: -19%
[7]; at 100.0 µM
  growth inhibition: -3%
[8]; at 1.2 µM
  growth inhibition: -13%
[8]; at 3.7 µM
  growth inhibition: -7%
[8]; at 11.0 µM
  growth inhibition: -4%
[8]; at 33.0 µM
  growth inhibition: 14%
[8]; at 100.0 µM
  growth inhibition: 34%
[9]; at 1.2 µM
  growth inhibition: -27%
[9]; at 3.7 µM
  growth inhibition: -8%
[9]; at 11.0 µM
  growth inhibition: -4%
[9]; at 33.0 µM
  growth inhibition: 20%
[9]; at 100.0 µM
  growth inhibition: 25%
[10]; [16]
  growth inhibition: 9%
[10]; [17]
  growth inhibition: 78% (active)
[10]; at 50.0 µM
  growth inhibition: 67.6%
[11]; at 1.2 µM
  growth inhibition: -9%
[11]; at 3.7 µM
  growth inhibition: 2%
[11]; at 11.0 µM
  growth inhibition: 11%
[11]; at 33.0 µM
  growth inhibition: 18%
[11]; at 100.0 µM
  growth inhibition: 17%

From PubChem BioAssay (NCI)
